Assay outcomes as filed in PubChem.
In the library only some 2.9% were active in any assay of this set; here they are far more common.
Shn3 inh set2: inhibitors of Schnurri-3 3'UTR reporter in osteoblasts. inhibition, % at 12.5 µM. 360,000 compounds, 0.52% hits. Clone20 osteoblast Shn3 3'UTR firefly luciferase, 24 h. AID 588674;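 active = mean inhibition of at least 75% with every replicate also reaching 75%; inconclusive = mean inhibition at least 75% but some replicate below; inactive = mean inhibition below 75%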;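 note: 0% = median of neutral control wells and 100% = pilot-screen positive control compound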
Peg3 prom inh: inhibitors of Peg3 promoter; HeLa PEG-Prom luciferase reporter, luminescence, overnight; inhibition, % at 20 µM; 360,000 compounds, 1.7% hits;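 active = inhibition of at least 50% at 20 µM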
TRPM1 prom inh: inhibitors of MITF-driven TRPM1 promoter in melanoma cells; SK-MEL-5 TRPM1 promoter luciferase, 24 h; inhibition, % at 12.5 µM; 330,000 compounds, 0.83% hits;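 active = mean inhibition across replicates of 60% or more, whatever share of single replicates reaches that level; inconclusive = some that reach 60%, reason not given; inactive = mean inhibition across replicates below 60%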
KKLEB tox: CF airway cell cytotoxicity counter-screen; KKLEB CF airway cells viability, ATPlite luminescence, overnight; active compounds read low; cells stimulated with P. aeruginosa culture filtrate; 360,000 compounds, 0.36% hits; activity change (cytotoxicity), % at 5 µM; AID 602141;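 active = corrected activity change at or below -50% at 5 µM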
EBV LMP1 NFkB: inhibitors of Epstein-Barr LMP1-induced NF-kappaB reporter; inhibition, % at 12.5 µM; 350,000 compounds, 0.69% hits; AID 504558; LMP1-induced NF-kappaB luciferase reporter cells, luminescence; in the data active = inhibition above about 41%; inconclusive = no clear call, values can overlap the other calls;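 note: 0% = neutral control wells and 100% = reference inhibitor control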
CF NFkB inh: blocks PAF-induced NF-kB reporter in cystic fibrosis cells; KKLEB NF-kB-GFP reporter, GFP fluorescence overnight; inhibition, % at 5 µM; 360,000 compounds, 0.86% hits;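 active = at least 50% inhibition at 5 µM, scaled per plate between neutral and stimulator controls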;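 note: PAF is a Pseudomonas aeruginosa culture filtrate used as stimulus; plate controls were PAF-stimulated DMSO wells for no effect and unstimulated DMSO wells for full effect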
Active calls of the source: *; ? = inconclusive; . = no result given.

SMILES	Shn3 inh set2	Peg3 prom inh	TRPM1 prom inh	KKLEB tox	EBV LMP1 NFkB	CF NFkB inh
Cc1ccn2cc(-c3ccc(O)c(O)c3)nc2c1	86.5*	-119.2	7.7	-6.5	12.7	5.4
O=C(Nc1ccc2oc(-c3cccnc3)nc2c1)c1ccc([N+](=O)[O-])o1	52.3	107.7*	70.9*	-57.6*	-2.6	89.0*
COc1cc(OC)cc(-c2sc3ccc(OC)cc3c2-c2ccc(OCCN3CCCCC3)cc2)c1	13.8	90.4*	-5.4	-75.0*	6.3	68.6*
CC(O)(c1ccc(F)c(F)c1)c1nc(-c2ccc(Cl)cc2)cs1 (centres undefined)	6.7	76.1*	.	7.8	.	-14.2
COc1ccc([C@@H]2C[C@H]3CN(c4ccccc4)C(=O)[C@]34CCCN24)c(OC)c1OC	3.8	-1.6	-11.7	-7.6	11.3	5.1
CN(C)c1ccc(Sc2ccc3nc(N)nc(N)c3c2)cc1	79.8	105.4*	.	-31.4	17.4	23.8
CCOC(=O)C1(C)CCCN1C(=O)c1cccs1 (centres undefined)	-2.7	2.8	.	1.4	.	-0.2
Clc1cc(Br)ccc1OCCCNCc1ccccc1	14.7	55.6*	-5.2	-16.1	-3.3	21.1
CCCC#Cc1ccc2c(c1)O[C@H](CN(C)C(=O)CC1CC1)[C@H](C)CN([C@@H](C)CO)S2(=O)=O	3.5	15.1	.	-5.6	9.3	18.8
COC(=O)c1ccc(CNC(=O)CC[C@H]2O[C@@H](n3cc(C)c(=O)[nH]c3=O)C[C@@H]2O)cc1	8.5	4.0	.	12.4	.	3.5
CN=c1scc(C)n1/N=C/c1ccc(O)cc1	-47.5	-251.1	-44.1	2.6	-5.9	6.4
COc1ccc(NC(=O)COC(=O)c2c3c(nc4ccccc24)CCCC3)cc1	46.4	34.0	4.4	13.4	6.8	-10.1
CCCCN=C(Nc1ccc(Cl)cc1)c1cccnc1	-3.9	13.6	-3.2	-11.8	-1.7	14.3
Cc1cnc(C)c(Nc2nc(C(N)Cc3ccccc3)cs2)n1 (centres undefined)	1.8	-4.5	.	4.1	.	-25.3
CC(NC(=O)C12CC3CC(C1)CC(n1cncn1)(C3)C2)C12CC3CC(CC(C3)C1)C2 (centres undefined)	-7.0	12.6	4.1	1.0	9.7	-9.1
CC(C)C[C@H]1CNC(=S)N1C[C@H]1CCCN1C[C@H](CC(C)C)N1C[C@H](Cc2ccc(O)cc2)N(CC2CCCCCC2)C1=S	-15.6	86.7*	.	-26.2	.	36.6
CC1=C(C(=O)N2CCCCCC2)CC(CC(=O)NCCCN(C)C)C(=O)N1Cc1ccccc1 (centres undefined)	3.2	9.6	.	8.3	.	-4.0
NCCOc1ccc(C23CC4CC(CC(C4)C2)C3)cc1	5.1	101.2*	42.9	-29.3	-17.7	40.3
Cc1ccc(C)c(S(=O)(=O)N2CCN(C(=O)c3ccc(C)s3)CC2)c1	4.2	21.3	3.7	16.4	44.5*	-6.4
CCOC(=O)N(C)C[C@@H]1OCc2cnnn2CCCC(=O)N([C@H](C)CO)C[C@@H]1C	-8.2	1.7	.	-21.0	0.3	13.3
O=c1[nH]c(C2CCCN(S(=O)(=O)c3ccccc3)C2)nc2c1nnn2Cc1ccc2c(c1)OCCO2 (centres undefined)	-16.1	34.0	1.9	-2.1	-2.1	12.2
O=C(CCl)N1CCN(S(=O)(=O)c2ccc3c(c2)CCC3)CC1	-3.9	50.2*	65.8*	-16.4	-5.6	-23.1
CCNC(=O)C1(C)CCCN1C(=O)c1c(F)cccc1F (centres undefined)	-0.6	-14.0	.	-2.2	.	9.8
O=C(N/N=C/c1cccc(O)c1)c1ccc(NC(=O)C2CCCCC2)cc1	4.7	-16.3	17.0	6.0	-3.3	-20.0
CC(=O)N1CCN(CC(=O)Nc2cc(S(=O)(=O)N3CCCCC3)ccc2C)CC1	-0.3	-2.5	-2.3	-27.0	1.5	7.3
SMILES	Shn3 inh set2	Peg3 prom inh	TRPM1 prom inh	KKLEB tox	EBV LMP1 NFkB	CF NFkB inh
CC(C)N1CCc2c(sc(NC(=O)c3ccc([N+](=O)[O-])o3)c2C(N)=O)C1	-62.3	104.1*	94.0*	9.0	1.8	78.8*
O=[N+]([O-])c1cccnc1Sc1ccc(Cl)cc1	4.1	-4.3	6.8	-4.8	3.0	13.6
COc1ccc(-c2csc(NC(=O)c3ccccc3NS(=O)(=O)c3ccc(F)c(F)c3)n2)cc1	79.3	46.8	77.0*	-50.8*	?	54.6*
CC1(C(=O)NS(=O)(=O)c2ccccc2C(F)(F)F)CCN1C(=O)CCc1cccs1 (centres undefined)	9.3	-5.9	.	2.9	.	-10.2
COc1ccccc1C(CCNCc1ccc(N(C)C)cc1)c1ccc(OC(C)C)cc1 (centres undefined)	93.0*	106.9*	76.7*	-1.2	-23.8	0.4
Cc1cccc(C(=O)Nc2ccc(C(=O)/C=C/c3cccnc3)cc2)c1	96.9*	109.3*	26.8	-16.2	27.1	38.4
N=c1c2c(ncn1CCCO)Oc1ccc3ccccc3c1C2c1ccccc1 (centres undefined)	25.1	12.9	.	-13.6	.	-2.2
O=C(Nc1nnc(CC2=CCCCC2)s1)c1cccs1	-51.6	-137.4	-34.5	4.2	-14.4	-7.7
CCC[C@@H](CN[C@@H](CNC)C(C)C)NCCCCc1ccccc1	55.2	58.8*	89.7*	-7.1	-2.4	8.9
CN(C)CCCN(C(=O)c1ccc(S(=O)(=O)N2CCCC2)cc1)c1nc2ccc(Br)cc2s1	-21.0	-10.7	82.8*	-13.5	4.0	-1.8
O=[N+]([O-])c1ccc(O)c(/C=N/Nc2ccc(Cl)nn2)c1	70.3	-8.7	37.7	-81.2*	26.8	62.2*
CCOc1ccc(CN(C)CC(O)COC(c2ccc(OC)cc2)c2ccc(OC)cc2)cc1 (centres undefined)	31.4	50.2*	-5.5	-5.8	-7.2	11.6
CC(C)(C)C(=O)/C(=C/c1ccc(Cl)cc1)n1cncn1	?	104.8*	94.1*	-23.1	-5.6	48.0
O=C(CCl)NNC(=O)c1c(O)c2ccccc2[nH]c1=O	0.1	58.4*	3.9	-2.6	-10.2	-9.4
O=C(O)C1(C(=O)O)CCC2(CCCCC2)CC1	2.8	-12.8	.	-7.9	-0.6	31.8
COCc1nn2c(N)c(C#N)cnc2c1-c1ccccc1	95.5*	11.0	9.7	-4.0	0.1	4.4
CC12CCC(=O)C=C1C(O)CC1C2CCC2(C)C1CCC2(O)C(=O)CO (centres undefined)	0.5	2.7	-0.3	-3.3	-0.3	2.8
CC(O)(c1ccncc1)c1nc(-c2cccc(C(F)(F)F)c2)cs1 (centres undefined)	85.2*	18.3	.	3.7	.	-11.7
CCCCC(O)(c1ccc(OC)cc1)C(CN1CCOCC1)c1ccccc1 (centres undefined)	24.9	52.1*	-7.0	-6.6	5.2	8.0
